This is an account of results in PubChem BioAssay (NCI).

This is part of a sample that, as a whole, favours compounds with a hit. Of some 83,000 tested, about 20% had one in any assay.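 A percent growth of 40 corresponds to 60% growth inhibition; 0 means no net growth; -100 means all cells died. Active threshold: below 10.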 A number with no mark means an inactive call. Calls of active or inactive are those of the source.

Among the test systems are NCI-H226 lung; NCI-H322M lung; HOP-62 NSCLC; NCI-H460 lung; HOP-92 NSCLC; NCI-H522 lung; A549/ATCC NSCLC; 786-0 renal; COLO 205 colon; DU-145 prostate; K-562 leukemia; MALME-3M melanoma; MDA-MB-231 breast; RXF 393 renal; SF-268 CNS; SF-295 CNS; SF-539 CNS; UACC-257 melanoma; M14 melanoma.
Holding throughout (test): NCI-60 one-dose screen, 48 h (100 = growth as untreated, 0 = no growth, -100 = all killed)
Common to all, as to conditions: 10 µM unless noted

`CC(C)NC(=O)N1C(=O)CCC1NNC(=O)c1ccc([N+](=O)[O-])cc1` (stereo unspecified): the growth in the experiment with NCI-H226 lung was 104%; with NCI-H322M lung, 96.3%; in the experiment on HOP-62 NSCLC, 106%; in the experiment with NCI-H460 lung, 121%; in the experiment with HOP-92 NSCLC, 109%; with NCI-H522 lung, 93.1%. Further, the growth was 104% in the experiment with A549/ATCC NSCLC; 98.5% with 786-0 renal; 112% in the experiment on COLO 205 colon; 103% with DU-145 prostate; 98.6% in the experiment with K-562 leukemia; 101% with MALME-3M melanoma. For the same compound, the growth with MDA-MB-231 breast is 108%; in the experiment with RXF 393 renal, 123%; in the experiment on SF-268 CNS, 100%; with SF-295 CNS, 105%; with SF-539 CNS, 97.7%; in the experiment on UACC-257 melanoma, 111%. The growth in the experiment on M14 melanoma was 100%.
Turning to `COc1cc(C2NC(c3cc(OC)c(OC)c(OC)c3)C(C#N)(C#N)C2(C#N)C#N)cc(OC)c1OC` (stereo unspecified), the growth was 91.5% in the experiment with NCI-H226 lung; 100% in the experiment on NCI-H322M lung; 94.8% with HOP-62 NSCLC; 104% with NCI-H460 lung; 96.5% with HOP-92 NSCLC; 95.6% with NCI-H522 lung. The growth was 103% in the experiment with A549/ATCC NSCLC; 97% in the experiment with 786-0 renal; 101% in the experiment on COLO 205 colon; 102% with DU-145 prostate; 109% in the experiment with K-562 leukemia; 96% in the experiment with MALME-3M melanoma. For the same compound, the growth with MDA-MB-231 breast is 97.3%; in the experiment with RXF 393 renal, 114%; with SF-268 CNS, 105%; in the experiment with SF-295 CNS, 99.8%; in the experiment on SF-539 CNS, 95.8%; in the experiment with UACC-257 melanoma, 106%. For the same compound, the growth in the experiment on M14 melanoma is 92.9%.
In the case of `CC(C)(C)CC(C)(C)Nc1c(-c2ccc(C(F)(F)F)cc2)nc2cnccn12`, the growth is 92.5% in the experiment on NCI-H226 lung; 103% in the experiment on NCI-H322M lung; 92.7% with HOP-62 NSCLC; 89.5% in the experiment on NCI-H460 lung; 82.6% with HOP-92 NSCLC; 67.4% with NCI-H522 lung. For the same compound, the growth with A549/ATCC NSCLC was 83.1%; with 786-0 renal it was -12.3% (active); in the experiment on COLO 205 colon, 96%; with DU-145 prostate, 93%; in the experiment on K-562 leukemia it was 65.6%; with MALME-3M melanoma, 103%. Also, the growth was 86% in the experiment with MDA-MB-231 breast; 88.8% in the experiment with SF-268 CNS; 86.3% with SF-295 CNS; 86% in the experiment on SF-539 CNS; 98.7% in the experiment with UACC-257 melanoma; -54.1% (active) in the experiment on M14 melanoma.
